The whole screen tested about 5,500 compounds, of which about 2,000 (36%) were called active. Inconclusive results (about 18%) are left out. No stated cut-off is given here; in the data, active means normalized growth mostly below about 0.91 (no sharp cut-off); inconclusive means no clear call, values can overlap the other calls; inactive means mostly above about 0.92. Some of the results follow.
Assay: chemical genetic growth profiling, strain panel (AID 1159580);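 further: tested at 20 µM; growth read once vehicle control cultures reached saturation at 30 °C; 1 = growth at the plate median or of vehicle wells; lower values mean less growth of the strain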
Details: growth OD
[1] = S. cerevisiae deletion strains, locus YDL101C, strain DUN1, active compounds read low
[2] = S. cerevisiae deletion strains, locus YHR030C, strain SLT2, active compounds read low

Measured: normalized growth

COC(=O)c1cc([N+](=O)[O-])ccc1S(=O)(=O)Cc1ccc(Cl)cc1
inactive: S. cerevisiae deletion strains, locus YAR019C, strain CDC15, active compounds read low 0.971 | S. cerevisiae deletion strains, locus YBL105C, strain PKC1, active compounds read low 0.983 | S. cerevisiae deletion strains, locus YBR135W, strain CKS1, active compounds read low 0.991 | S. cerevisiae deletion strains, locus YBR136W, strain MEC1, active compounds read low 0.967 | S. cerevisiae deletion strains, locus YBR160W, strain CDC28, active compounds read low 0.998 | S. cerevisiae deletion strains, locus YDL017W, strain CDC7, active compounds read low 0.985 | S. cerevisiae deletion strains, locus YDL028C, strain MPS1, active compounds read low 0.98 | [1] 0.987 | S. cerevisiae deletion strains, locus YDL108W, strain KIN28, active compounds read low 0.988 | S. cerevisiae deletion strains, locus YDL132W, strain cdc53, active compounds read low 0.991 | S. cerevisiae deletion strains, locus YDL214C, strain PRR2, active compounds read low 0.952 | S. cerevisiae deletion strains, locus YDR052C, strain DBF4, active compounds read low 0.996 | S. cerevisiae deletion strains, locus YDR054C, strain cdc34, active compounds read low 0.983 | S. cerevisiae deletion strains, locus YDR226W, strain ADK1, active compounds read low 0.985 | S. cerevisiae deletion strains, locus YDR477W, strain SNF1, active compounds read low 0.948 | S. cerevisiae deletion strains, locus YER123W, strain YCK3, active compounds read low 0.955 | S. cerevisiae deletion strains, locus YER133W, strain GLC7, active compounds read low 0.956 | S. cerevisiae deletion strains, locus YFL009W, strain cdc4, active compounds read low 0.99 | S. cerevisiae deletion strains, locus YFL029C, strain CAK1, active compounds read low 0.974 | S. cerevisiae deletion strains, locus YFR003C, strain YPI1, active compounds read low 0.992 | S. cerevisiae deletion strains, locus YFR019W, strain FAB1, active compounds read low 0.974 | S. cerevisiae deletion strains, locus YFR028C, strain CDC14, active compounds read low 0.981 | S. cerevisiae deletion strains, locus YGR040W, strain KSS1, active compounds read low 0.941 | S. cerevisiae deletion strains, locus YGR052W, strain FMP48, active compounds read low 1.04 | S. cerevisiae deletion strains, locus YGR092W, strain DBF2, active compounds read low 0.946 | [2] 0.937 | S. cerevisiae deletion strains, locus YHR079C, strain IRE1, active compounds read low 0.97 | S. cerevisiae deletion strains, locus YHR082C, strain KSP1, active compounds read low 0.995 | S. cerevisiae deletion strains, locus YHR205W, strain SCH9, active compounds read low 0.98 | S. cerevisiae deletion strains, locus YIL147C, strain SLN1, active compounds read low 0.981 | S. cerevisiae deletion strains, locus YJL095W, strain BCK1, active compounds read low 0.966 | S. cerevisiae deletion strains, locus YJL128C, strain PBS2, active compounds read low 0.967 | S. cerevisiae deletion strains, locus YJL157C, strain FAR1, active compounds read low 0.964 | S. cerevisiae deletion strains, locus YJR016C, strain ILV3, active compounds read low 0.993 | S. cerevisiae deletion strains, locus YJR066W, strain TOR1 (second series), active compounds read low 0.88 | S. cerevisiae deletion strains, locus YJR066W, strain TOR1, active compounds read low 0.965 | S. cerevisiae deletion strains, locus YKL048C, strain ELM1, active compounds read low 0.976 | S. cerevisiae deletion strains, locus YKL067W, strain YNK1, active compounds read low 0.956 | S. cerevisiae deletion strains, locus YKL101W, strain HSL1, active compounds read low 0.949 | S. cerevisiae deletion strains, locus YKL193C, strain SDS22, active compounds read low 0.984 | S. cerevisiae deletion strains, locus YKL203C, strain TOR2, active compounds read low 1 | S. cerevisiae deletion strains, locus YLR113W, strain HOG1, active compounds read low 0.957 | S. cerevisiae deletion strains, locus YLR133W, strain CKI1, active compounds read low 0.951 | S. cerevisiae deletion strains, locus YLR403W, strain SFP1, active compounds read low 0.957 | S. cerevisiae deletion strains, locus YML070W, strain DAK1, active compounds read low 0.958 | S. cerevisiae deletion strains, locus YMR001C, strain CDC5, active compounds read low 0.984 | S. cerevisiae deletion strains, locus YMR205C, strain PFK2 (second series), active compounds read low 0.957 | S. cerevisiae deletion strains, locus YMR277W, strain FCP1, active compounds read low 0.992 | S. cerevisiae deletion strains, locus YNL006W, strain LST8, active compounds read low 0.996 | S. cerevisiae deletion strains, locus YNL020C, strain ARK1, active compounds read low 0.96 | S. cerevisiae deletion strains, locus YNL161W, strain CBK1, active compounds read low 0.988 | S. cerevisiae deletion strains, locus YNL183C, strain NPR1, active compounds read low 0.97 | S. cerevisiae deletion strains, locus YNL207W, strain RIO2, active compounds read low 0.98 | S. cerevisiae deletion strains, locus YNL222W, strain SSU72, active compounds read low 0.988 | S. cerevisiae deletion strains, locus YNL307C, strain MCK1 (second series), active compounds read low 0.976 | S. cerevisiae deletion strains, locus YOL078W, strain AVO1, active compounds read low 0.991 | S. cerevisiae deletion strains, locus YOL136C, strain PFK27, active compounds read low 0.952 | S. cerevisiae deletion strains, locus YOR061W, strain CKA2, active compounds read low 0.948 | S. cerevisiae deletion strains, locus YOR119C, strain RIO1, active compounds read low 0.973 | S. cerevisiae deletion strains, locus YOR231W, strain MKK1, active compounds read low 0.98 | S. cerevisiae deletion strains, locus YOR329C, strain SCD5, active compounds read low 0.984 | S. cerevisiae deletion strains, locus YPL031C, strain PHO85, active compounds read low 0.955 | S. cerevisiae deletion strains, locus YPL153C, strain RAD53, active compounds read low 0.951 | S. cerevisiae deletion strains, locus YPL204W, strain HRR25, active compounds read low 0.95 | S. cerevisiae deletion strains, locus YPL209C, strain IPL1, active compounds read low 0.983 | S. cerevisiae deletion strains, locus YPL256C, strain CLN2, active compounds read low 0.945 | S. cerevisiae deletion strains, locus YPR025C, strain CCL1, active compounds read low 0.987 | S. cerevisiae deletion strains, locus YPR106W, strain ISR1, active compounds read low 0.985 | S. cerevisiae deletion strains, locus YPR111W, strain DBF20, active compounds read low 0.984 | S. cerevisiae deletion strains, strain NNK1, active compounds read low 0.982 | S. cerevisiae deletion strains, strain TSCII, active compounds read low 0.981

O=[N+]([O-])c1ccc(NCCCCCO)nc1
inactive: S. cerevisiae deletion strains, locus YAL013W, strain DEP1, active compounds read low 0.988 | S. cerevisiae deletion strains, locus YBR229C, strain ROT2, active compounds read low 0.98 | S. cerevisiae deletion strains, locus YCL061C, strain MRC1, active compounds read low 0.977 | [1] 0.966 | S. cerevisiae deletion strains, locus YDL134C, strain PPH21, active compounds read low 0.998 | S. cerevisiae deletion strains, locus YDR150W, strain NUM1, active compounds read low 0.975 | S. cerevisiae deletion strains, locus YEL061C, strain CIN8, active compounds read low 1.03 | S. cerevisiae deletion strains, locus YGR078C, strain PAC10, active compounds read low 0.987 | [2] 0.974 | S. cerevisiae deletion strains, locus YHR087W, strain rtc3, active compounds read low 1.05 | S. cerevisiae deletion strains, locus YJL187C, strain SWE1, active compounds read low 1 | S. cerevisiae deletion strains, locus YJR043C, strain POL32, active compounds read low 0.981 | S. cerevisiae deletion strains, locus YJR075W, strain HOC1, active compounds read low 1.02 | S. cerevisiae deletion strains, locus YKL190W, strain CNB1, active compounds read low 1.01 | S. cerevisiae deletion strains, locus YLR039C, strain RIC1, active compounds read low 0.936 | S. cerevisiae deletion strains, locus YLR058C, strain SHM2 (second series), active compounds read low 0.993 | S. cerevisiae deletion strains, locus YLR085C, strain ARP6, active compounds read low 0.993 | S. cerevisiae deletion strains, locus YLR262C, strain YPT6, active compounds read low 1.01 | S. cerevisiae deletion strains, locus YML094W, strain GIM5, active compounds read low 1.04 | S. cerevisiae deletion strains, locus YMR219W, strain ESC1, active compounds read low 1.01 | S. cerevisiae deletion strains, locus YMR263W, strain SAP30, active compounds read low 0.999 | S. cerevisiae deletion strains, locus YMR307W, strain GAS1, active compounds read low 1.07 | S. cerevisiae deletion strains, locus YNL153C, strain GIM3, active compounds read low 0.986 | S. cerevisiae deletion strains, locus YNL298W, strain CLA4 (second series), active compounds read low 0.967 | S. cerevisiae deletion strains, locus YNL322C, strain KRE1, active compounds read low 0.992 | S. cerevisiae deletion strains, locus YNR030W, strain Alg12, active compounds read low 0.99 | S. cerevisiae deletion strains, locus YOL006C, strain TOP1, active compounds read low 0.955 | S. cerevisiae deletion strains, locus YPL055C, strain LGE1, active compounds read low 1.04 | S. cerevisiae deletion strains, locus YPL241C, strain CIN2, active compounds read low 0.974 | S. cerevisiae deletion strains, locus YPR135W, strain CTF4, active compounds read low 0.958 | S. cerevisiae strains, strain wild type, active compounds read low 0.996

— PubChem BioAssay AID1159580 (chemical genetic matrix, 2015)
